The results in this text go back to PubChem BioAssay (Tox21).

Inconclusive results are not listed. A call without a number means that no potency is given here. The source made the active and inactive calls. The call rests on the fitted dose curve; in most records, active means well fitted curve in the direction sought with a large enough effect in the repeat runs; inconclusive means weak or mixed curves; inactive means no such curve, though single readings can be large; an effect the other way counts as inactive or inconclusive.

The first assay is described as follows: qHTS RealTime-Glo MT Cell Viability Assay in HepG2 cells - 32 hour (AID 1224877). Further: nearly all actives have a fitted effect of over 55% in size. Further: potency means the concentration at half of the fitted maximal effect. The note with it: RealTime-Glo luminescence; series mostly up to 76.8 µM. Summed up: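 HepG2 cells were seeded at 600 cells/well together with NanoLuc luciferase and a cell-permeant prosubstrate, preincubated 5 h at 37 C/5% CO2, then pin-dosed with compounds in DMSO. Nonlytic luminescence from viable cells was read at each time point.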
(In general: In qHTS, concentration-response curves come from the screen itself.)
Take `C=C(C)CCO`: the Potency result is “inactive”.

For the molecule `CSc1ccc(O)cc1C`, the Potency result was “inactive”.

`Cc1cccc2c1ccc1ccccc12`: the Potency entry is “inactive”.

`CCCCCCCCCCCCCCCCC(C(=O)O)C(O)(CC(=O)O)C(=O)O` (stereo unspecified): the Potency result is “inactive”.

For the molecule `CCN(CC)c1ccc(C=O)c(O)c1`, the Potency result was “inactive”.

On to `CN1CCN(CCCN2c3ccccc3Sc3ccc(Cl)cc32)CC1`, for which the Potency was 23.9 µM (active).

For the molecule `O=C(NCc1ncc(C(F)(F)F)cc1Cl)c1c(Cl)cccc1Cl`, the Potency entry is “inactive”.

`CCC(C)(C)c1ccc(CC(C)CN2C[C@@H](C)O[C@@H](C)C2)cc1` (stereo partly specified): the Potency entry was “inactive”.

`CC1=C(/C=C/C(C)=C/C=C/C(C)=C\C(=O)O)C(C)(C)CCC1`: the Potency result was “inactive”.

In the case of `CC(C)(C)c1ccc(OC2CCCCC2O)cc1` (stereo unspecified), the Potency result is “inactive”.

As for `C=CC(=O)O[C@H]1C[C@@H]2CC[C@@]1(C)C2(C)C`, the Potency result is “inactive”.

`C=C1CC[C@H]2O[C@]2(C)CC[C@@H]2[C@@H]1CC2(C)C`: the Potency entry was “inactive”.

As to `CN(C)CCOc1ccc(/C(=C(/CCCl)c2ccccc2)c2ccccc2)cc1`, the Potency was 40.9 µM (active).

For `CCc1c(C)cc(N)c(CC)c1N`, the Potency entry was “inactive”.

`O=C1OC2(c3ccccc31)c1ccc(O)c(Br)c1Oc1c2ccc(O)c1Br`: the Potency entry is “inactive”.

As to `Cc1ccc(C2OC[C@@H]3OC(c4ccc(C)cc4)O[C@H]([C@H](O)CO)[C@@H]3O2)cc1` (stereo partly specified), the Potency result is “inactive”.

Turning to `CCC1(C)C(=O)N(Cl)C(=O)N1Cl` (stereo unspecified), the Potency result was “inactive”.

With `CCCCCc1ccc(O)cc1`, the Potency result is “inactive”.

Consider `c1ccc(-c2ccc(C(c3ccccc3)n3ccnc3)cc2)cc1` (stereo unspecified), for which the Potency result was “inactive”.

For the molecule `CC(C)c1ccc2sc3ccccc3c(=O)c2c1`, the Potency result was “inactive”.

As for `C1=CCCC1`, the Potency entry was “inactive”.

For the molecule `CC(C)=NNC(N)=S`, the Potency entry is “inactive”.

With `CCC(=O)OC/C=C(\C)CCC=C(C)C`, the Potency entry was “inactive”.

Another assay can be described thus: A CellTox Green Cytotoxicity Assay to monitor cytotoxicity in HepG2 cells - 24 hour (AID 1224878). Further: nearly all actives have a fitted effect of over 45% in size. Further: potency means the concentration at half of the fitted maximal effect. The settings on record: CellTox Green fluorescence; series mostly up to 76.8 µM. Summed up: (§1)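 Using 1536-well format, dye-containing HepG2 suspension was seeded, allowed 5 h at 37 C/5% CO2, dosed by pintool with compounds, positive and negative controls, and imaged for fluorescence across 40 h.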
For the molecule `CSc1ccc(O)cc1C`, the Potency entry was “inactive”.

In the case of `NCc1cccc(C2CCN(C(=O)c3ccc(C#Cc4ccccc4F)o3)CC2)c1`, the Potency is 38.9 µM (active).

On to `CCN(CC)c1ccc(C=O)c(O)c1`, for which the Potency entry was “inactive”.

For `O=C(CCCCCCCCc1cccnc1)N1CCC(C=C(c2ccccc2)c2ccccc2)CC1`, the Potency entry was “inactive”.

With `CN(C)CCOc1ccc(/C(=C(/CCCl)c2ccccc2)c2ccccc2)cc1`, the Potency was 32.5 µM (active).

`CCc1c(C)cc(N)c(CC)c1N`: the Potency entry is “inactive”.

On to `Cc1ccc(C2OC[C@@H]3OC(c4ccc(C)cc4)O[C@H]([C@H](O)CO)[C@@H]3O2)cc1` (stereo partly specified), for which the Potency result was “inactive”.

As to `CCC1(C)C(=O)N(Cl)C(=O)N1Cl` (stereo unspecified), the Potency result is “inactive”.

Take `CCCCCc1ccc(O)cc1`: the Potency is 49 µM (active).

With `CC(O)(c1ccc(Cl)cc1)c1ccc(Cl)cc1`, the Potency was 49 µM (active).

Consider `CN(C/C=C/c1ccccc1)Cc1cccc2ccccc12`, for which the Potency is 23.9 µM (active).

For the molecule `C1=CCCC1`, the Potency result is “inactive”.

Regarding `CC(C)=NNC(N)=S`, the Potency entry was “inactive”.

Turning to `CCC(=O)OC/C=C(\C)CCC=C(C)C`, the Potency entry was “inactive”.

Another assay can be described thus: A CellTox Green Cytotoxicity Assay to monitor cytotoxicity in HepG2 cells - 40 hour (AID 1224879). Further: nearly all actives have a fitted effect of over 40% in size. Further: potency means the concentration at half of the fitted maximal effect. The note with it: CellTox Green fluorescence; series mostly up to 76.8 µM. The procedure, abridged: as §1
Turning to `O=C(CCN1CCC(c2ccccc2)C1)c1ccc2c(c1)OCCO2` (stereo unspecified), the Potency was 26.8 µM (active).

As to `C=C(C)CCO`, the Potency entry is “inactive”.

On to `CSc1ccc(O)cc1C`, for which the Potency entry was “inactive”.

For the molecule `Cc1cccc2c1ccc1ccccc12`, the Potency result is “inactive”.

Turning to `NCc1cccc(C2CCN(C(=O)c3ccc(C#Cc4ccccc4F)o3)CC2)c1`, the Potency is 43.6 µM (active).

`CCN(CC)c1ccc(C=O)c(O)c1`: the Potency entry is “inactive”.

On to `CN1CCN(CCCN2c3ccccc3Sc3ccc(Cl)cc32)CC1`, for which the Potency was 23.9 µM (active).

Regarding `O=C(NCc1ncc(C(F)(F)F)cc1Cl)c1c(Cl)cccc1Cl`, the Potency is 17.4 µM (active).

With `CCC(C)(C)c1ccc(CC(C)CN2C[C@@H](C)O[C@@H](C)C2)cc1` (stereo partly specified), the Potency was 23.9 µM (active).

Consider `CC1=C(/C=C/C(C)=C/C=C/C(C)=C\C(=O)O)C(C)(C)CCC1`, for which the Potency is 55.1 µM (active).

As for `O=C(Cl)c1ccc(Cl)cc1Cl`, the Potency is 54.9 µM (active).

As to `C=CC(=O)O[C@H]1C[C@@H]2CC[C@@]1(C)C2(C)C`, the Potency result was “inactive”.

On to `C=C1CC[C@H]2O[C@]2(C)CC[C@@H]2[C@@H]1CC2(C)C`, for which the Potency result was “inactive”.

Regarding `CN(C)CCOc1ccc(/C(=C(/CCCl)c2ccccc2)c2ccccc2)cc1`, the Potency is 32.5 µM (active).

With `O=C1OC(O)C(C(Cl)Cl)=C1Cl` (stereo unspecified), the Potency is 35.7 µM (active).

In the case of `CCc1c(C)cc(N)c(CC)c1N`, the Potency entry is “inactive”.

For the molecule `Cc1ccc(C2OC[C@@H]3OC(c4ccc(C)cc4)O[C@H]([C@H](O)CO)[C@@H]3O2)cc1` (stereo partly specified), the Potency result was “inactive”.

With `CCC1(C)C(=O)N(Cl)C(=O)N1Cl` (stereo unspecified), the Potency entry is “inactive”.

For `CCCCCc1ccc(O)cc1`, the Potency is 43.6 µM (active).

In the case of `CC(O)(c1ccc(Cl)cc1)c1ccc(Cl)cc1`, the Potency is 49 µM (active).

For `c1ccc(-c2ccc(C(c3ccccc3)n3ccnc3)cc2)cc1` (stereo unspecified), the Potency result is “inactive”.

Turning to `CN(C/C=C/c1ccccc1)Cc1cccc2ccccc12`, the Potency was 21.3 µM (active).

Consider `CC(C)c1ccc2sc3ccccc3c(=O)c2c1`, for which the Potency was 19.5 µM (active).

For the molecule `C1=CCCC1`, the Potency entry is “inactive”.

Regarding `CCC(=O)OC/C=C(\C)CCC=C(C)C`, the Potency entry is “inactive”.

The next assay can be described thus: qHTS RealTime-Glo MT Cell Viability Assay in HEK293 cells - 0 hour (AID 1224880). Further: top concentration of the series differs between compounds; nearly all actives have a fitted effect of over 45% in size. The note with it: RealTime-Glo luminescence; series mostly up to 76.8 µM. Summed up: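 Viable HEK293 cells reduce a cell-permeant prosubstrate; the product diffuses out and is consumed by NanoLuc in the medium to give light. Compounds went in after a 5 h incubation and plates were read over the treatment course.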
On to `O=C(CCN1CCC(c2ccccc2)C1)c1ccc2c(c1)OCCO2` (stereo unspecified), for which the Potency entry was “inactive”.

`CCCCCCCC1CCC(=O)O1` (stereo unspecified): the Potency entry was “inactive”.

On to `C=C(C)CCO`, for which the Potency result was “inactive”.

Regarding `CSc1ccc(O)cc1C`, the Potency result was “inactive”.

`CS(=O)(=O)c1ccc([C@@H](CC2CCCC2)C(=O)Nc2cnccn2)cc1Cl`: the Potency entry was “inactive”.

Turning to `Cc1cccc2c1ccc1ccccc12`, the Potency result was “inactive”.

With `CCCCCCCCCCCCCCCCC(C(=O)O)C(O)(CC(=O)O)C(=O)O` (stereo unspecified), the Potency result was “inactive”.

Consider `NCc1cccc(C2CCN(C(=O)c3ccc(C#Cc4ccccc4F)o3)CC2)c1`, for which the Potency result was “inactive”.

For the molecule `C=C1C(CCl)(CCl)C2(Cl)C(Cl)C(Cl)C1(Cl)C2(Cl)Cl` (stereo unspecified), the Potency entry was “inactive”.

With `CCCCCCCCCCCCN1CCCC1=O`, the Potency entry is “inactive”.

On to `CCN(CC)c1ccc(C=O)c(O)c1`, for which the Potency result was “inactive”.

As to `CC(=O)N(C)C`, the Potency entry is “inactive”.

As for `O=C(NCc1ncc(C(F)(F)F)cc1Cl)c1c(Cl)cccc1Cl`, the Potency entry is “inactive”.

In the case of `CCC(C)(C)c1ccc(CC(C)CN2C[C@@H](C)O[C@@H](C)C2)cc1` (stereo partly specified), the Potency entry is “inactive”.

For `Cc1ccc(Cl)c(N)c1Cl`, the Potency entry is “inactive”.

Consider `CC1=C(/C=C/C(C)=C/C=C/C(C)=C\C(=O)O)C(C)(C)CCC1`, for which the Potency result was “inactive”.

On to `O=C(Cl)c1ccc(Cl)cc1Cl`, for which the Potency entry was “inactive”.

As to `CC(C)(C)c1ccc(OC2CCCCC2O)cc1` (stereo unspecified), the Potency result is “inactive”.

Take `O=C1Cc2ccccc2C1`: the Potency entry is “inactive”.

On to `C=CC(=O)O[C@H]1C[C@@H]2CC[C@@]1(C)C2(C)C`, for which the Potency entry is “inactive”.

For the molecule `C=C1CC[C@H]2O[C@]2(C)CC[C@@H]2[C@@H]1CC2(C)C`, the Potency entry was “inactive”.

`O=C(CCCCCCCCc1cccnc1)N1CCC(C=C(c2ccccc2)c2ccccc2)CC1`: the Potency result was “inactive”.

For the molecule `CN(C)CCOc1ccc(/C(=C(/CCCl)c2ccccc2)c2ccccc2)cc1`, the Potency entry was “inactive”.

On to `O=C1OC(O)C(C(Cl)Cl)=C1Cl` (stereo unspecified), for which the Potency result was “inactive”.

For `CCc1c(C)cc(N)c(CC)c1N`, the Potency result was “inactive”.

Regarding `CCC1(C)C(=O)N(Cl)C(=O)N1Cl` (stereo unspecified), the Potency entry is “inactive”.

As for `CCCCCc1ccc(O)cc1`, the Potency result is “inactive”.

For `CC(O)(c1ccc(Cl)cc1)c1ccc(Cl)cc1`, the Potency result is “inactive”.

Turning to `c1ccc(-c2ccc(C(c3ccccc3)n3ccnc3)cc2)cc1` (stereo unspecified), the Potency entry was “inactive”.

With `CN(C/C=C/c1ccccc1)Cc1cccc2ccccc12`, the Potency result was “inactive”.

Turning to `CC(C)c1ccc2sc3ccccc3c(=O)c2c1`, the Potency result is “inactive”.

For `COc1ccc2ccccc2c1`, the Potency result was “inactive”.

Regarding `CC(C)=NNC(N)=S`, the Potency entry is “inactive”.

Take `CCC(=O)OC/C=C(\C)CCC=C(C)C`: the Potency entry is “inactive”.
